Here are results for 18 molecules from PubChem BioAssay (EPA / NIEHS).

Experiment [1] in a line: CCTE_Shafer_MEA_acute_AB: CCTE's Alamar Blue Assay for Cytotoxicity in the Neural Acute Assay, Shafer Lab (AID 2284069; active means hit-call score of the fitted dose curve at least 0.9, where 1 is the maximum;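 further: active compounds lower the viability signal compared with DMSO wells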). The method in brief:
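Cytotoxicity endpoint for acute MEA exposures of primary rat cortical neurons on day 13 or 15. Resazurin reduction is read fluorescently at 544/590 nm, with DMSO as the negative-control baseline.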

The nature of experiment [2]: CCTE_Shafer_MEA_acute_LDH: CCTE's Lactate Dehydrogenase Assay for Cytotoxicity in the Neural Acute Assay, Shafer Lab (AID 2284086; active means hit-call score of the fitted dose curve at least 0.9, where 1 is the maximum;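 further: active means LDH release rises above DMSO vehicle level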). The method in brief: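 Rat cortical neurons cultured on microelectrode arrays; baseline 40-min recording, compound added, second 40-min recording; medium then sampled for released LDH (colorimetric kit, 490 nm). DMSO = negative control.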

Experiment [3] is described as follows: TAMU_PeakParms_SingleDonor1434_Chronotropy: Texas A&M University (TAMU) 1.5-hr Human Induced Pluripotent Stem Cell (iPSC)-derived Cardiomyocytes Calcium (Ca+2) Flux Assay for Cardiotoxicity: Chronotropy (changes in peak frequency) (AID 2284217). The following applies: actives raise or lower the signal. The method in brief: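 Using fluorescent Ca2+ flux, average beats per second are measured in human iPSC-derived cardiomyocytes treated 90 min (0.5% DMSO vehicle, 0.2–100 uM). Non-beating data points are removed; activity is modeled in both directions relative to DMSO controls.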

A short description of experiment [4]: CCTE_Shafer_MEA_dev_AB: CCTE's Alamar Blue Assay for Cytotoxicity in the Neural Network Formation Assay, Shafer Lab (AID 2284083; active means hit-call score of the fitted dose curve at least 0.9, where 1 is the maximum;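 further: resazurin reduction fluorescence as viability of cultured neurons; twelve days of exposure from plating with re-dosing on DIV 5 and 9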). The method in brief:
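Cytotoxicity companion to the developmental MEA: primary rat cortical neurons, 12-day exposure starting day 0, compound refreshed DIV 5 and 9; resazurin fluorescence, fitted against DMSO vehicle.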

Experiment [5] is described as follows: CCTE_Shafer_MEA_dev_mutual_information_norm: CCTE's Neural Network Formation Assay for Mutual Information Normalization, Shafer Lab (AID 2284091).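 On AC50: mutual information between electrodes summarised as area under curve across four recording days; potency is for a decrease in mutual information relative to DMSO.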 The method in brief: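 Rat cortical cultures, 48-well MEA, continuous exposure DIV 0–12 with full media/compound change DIV 5 and 9. Readout: inter-electrode mutual information, AxIS adaptive spike detection; AUC across DIV 5/7/9/12 recordings; DMSO baseline, negative fitting direction.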

The nature of experiment [6]: CCTE_Shafer_MEA_dev_correlation_coefficient_mean: CCTE's Neural Network Formation Assay for Mean Correlation Coefficient, Shafer Lab (AID 2284093).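 On AC50: well mean pairwise spike train correlation integrated as AUC over recording days 5 to 12; potency fitted for loss of correlation relative to DMSO vehicle wells.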 The method in brief: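 Extracellular firing from rat cortical networks on 48-well MEAs, DMSO-referenced, negative fitting direction. Compound present from plating to DIV12; mean pairwise correlation per well integrated over DIV5–12 recordings by trapezoidal AUC.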

The nature of experiment [7]: CCTE_Shafer_MEA_dev_LDH: CCTE's Lactate Dehydrogenase Assay for Cytotoxicity in the Neural Network Formation Assay, Shafer Lab (AID 2284068; active means hit-call score of the fitted dose curve at least 0.9, where 1 is the maximum;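 further: exposure for twelve days from plating with re-dosing on DIV 5 and 9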). The essentials:
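Developing rat cortical networks on MEA plates are exposed to compound for 12 days from plating. LDH activity is measured spectrophotometrically, with DMSO as baseline.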

The nature of experiment [8]: CCTE_Mundy_HCI_Cortical_Synap_Neur_Matur_NeuriteSpotCountPerNeuriteLength: CCTE's Synaptogenesis and Neurite Maturation Assay in rat cortical cells for Neurite Spot Count per Neurite Length, Mundy Lab (AID 2284210). The essentials:
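Rat primary cortical cultures, glia arrested with AraC at DIV 5, were dosed with media change at DIV 7 and fixed at DIV 12. Synaptophysin puncta per MAP2-labelled neurite length were quantified by high-content imaging versus DMSO.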

Experiment [9] in a line: CCTE_Mundy_HCI_Cortical_NOG_NeuriteLength: CCTE's Neurite Outgrowth Assay in rat cortical cells for Neurite Length, Mundy Lab (AID 2284213). The method in brief: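 Neurite length was read by high-content imaging of βIII-tubulin-labelled neurites in rat primary cortical cultures. Activity was fitted relative to DMSO.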
Experiment [10] in a line: CCTE_Mundy_HCI_Cortical_Synap_Neur_Matur_NeuriteLength: CCTE's Synaptogenesis and Neurite Maturation Assay in rat cortical cells for Neurite Length, Mundy Lab (AID 2284214). The method in brief:
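Rat cortical neurons, AraC at DIV 5; compound + media change DIV 7, end DIV 12 (288.33 h). Fix, MAP2/synaptophysin/Hoechst immunostain, automated HCI of neurite length vs DMSO.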

Experiment [11] is described as follows: CCTE_Mundy_HCI_Cortical_Synap_Neur_Matur_NeuriteSpotCountPerNeuron: CCTE's Synaptogenesis and Neurite Maturation Assay in rat cortical cells for Neurite Spot Count per Neuron Count, Mundy Lab (AID 2284215). The essentials:
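Rat primary cortical cells received AraC at DIV 5, then chemicals with a media change at DIV 7, and were fixed at DIV 12. Synaptophysin puncta on MAP2-stained neurites per neuron were counted by high-content imaging, fitted relative to DMSO.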

Experiment [12] in a line: CCTE_Mundy_HCI_Cortical_Synap_Neur_Matur_SynapseCount: CCTE's Synaptogenesis and Neurite Maturation Assay in rat cortical cells for Synapse Count, Mundy Lab (AID 2284218). The essentials:
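Primary rat cortical culture; AraC DIV 5 to arrest glia; compound + media change DIV 7; terminated DIV 12. PFA/Hoechst fix, anti-MAP2 + anti-synaptophysin immunostain; HCI synapse count/neuron; DMSO = baseline.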

Experiment [13] is described as follows: CCTE_Mundy_HCI_hN2_NOG_NeuriteCount: CCTE's Neurite Outgrowth Assay in human hN2 cells for Neurite Count, Mundy Lab (AID 2284219; active means hit-call score of the fitted dose curve at least 0.9, where 1 is the maximum). The essentials:
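In this morphology assay, hNP1-derived neurons received test chemical 2 h post-plating and were fixed two days later in warm paraformaldehyde/sucrose containing Hoechst 33342. Neurites, labelled by rabbit anti-βIII-tubulin (1:800) and Alexa Fluor-488 (1:500), were counted automatically.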

Experiment [14] can be described thus: CCTE_Mundy_HCI_hN2_NOG_NeuriteLength: CCTE's Neurite Outgrowth Assay in human hN2 cells for Neurite Length, Mundy Lab (AID 2284220; active means hit-call score of the fitted dose curve at least 0.9, where 1 is the maximum). The essentials:
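Using βIII-tubulin immunofluorescence and Hoechst nuclear counterstain, this component quantifies neurite length in hNP1-derived neurons.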

A short description of experiment [15]: UKN5_HCS_SBAD2_neurite_outgrowth: University of Konstanz (UKN) Leist Lab Neurite Outgrowth Assay in human iPSC-derived immature Dorsal Root Ganglia Neurons (UKN5) (AID 2284070). The following applies: actives raise or lower the signal. The essentials:
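Read-out: calcein-AM-stained neurite area by high-content imaging, Hoechst H-33342 for viability, after 24 h exposure of iPSC-derived immature dorsal root ganglia neurons. Activity fitted in both directions relative to DMSO baseline.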

The nature of experiment [16]: IUF_NPC1b_proliferation_BrdU_72hr: Leibniz Research Institute for Environmental Medicine (IUF) 72-hour Neural Progenitor Cell Bromodeoxyuridine (BrdU) Proliferation Assay (NPC1b) (AID 2284207). The method in brief: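 hNPC spheres (primary, GW 16-19 fetal cortex), single sphere/well, EGF+FGF medium; 72 h compound, no renewal; BrdU pulse last 16 h; luminescent ELISA; activity vs DMSO baseline; growth-factor withdrawal as positive control.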

The nature of experiment [17]: IUF_NPC1a_proliferation_area_72hr: Leibniz Research Institute for Environmental Medicine (IUF) 72-hour Neural Progenitor Cell Proliferation Area Assay (NPC1a) (AID 2284208). The essentials: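 Read-out: increase in sphere area over 72 h by automated phase-contrast imaging, fitted in positive direction versus DMSO baseline. One hNPC sphere (0.25-0.35 mm) per well in EGF/FGF medium; growth-factor withdrawal served as positive control.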

Experiment [18] in a line: IUF_NPC1_viability_72hr: Viability Assessment at 72 hours in the Leibniz Research Institute for Environmental Medicine (IUF) Neural Progenitor Cell Proliferation Assay (NPC1) (AID 2284209). The method in brief:
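hNPC spheres, 1/well, EGF+FGF medium, 37C/5% CO2; dosed day 0, 72 h, no re-dosing. Resazurin reduction (alamar blue) fluorescence; DMSO = negative control/baseline; growth-factor-free wells as positive control.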

A short description of experiment [19]: CCTE_Mundy_HCI_Cortical_Synap_Neur_Matur_BPCount: CCTE's Synaptogenesis and Neurite Maturation Assay in rat cortical cells for Branch Point Count, Mundy Lab (AID 2284211). The essentials:
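Rat primary cortical cultures, AraC added DIV 5; chemicals dosed DIV 7 through DIV 12. Fixed cells stained for MAP2, synaptophysin and Hoechst; neurite branch points counted by automated high-content imaging, fitted relative to DMSO.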

Experiment [20] in a line: CCTE_Mundy_HCI_Cortical_NOG_NeuriteCount: CCTE's Neurite Outgrowth Assay in rat cortical cells for Neurite Count, Mundy Lab (AID 2284212).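 Further: cells fixed about two days after chemical exposure began.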 The essentials: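 Neurite number per cell from high-content imaging of betaIII-tubulin immunostaining, with Hoechst nuclear counterstain.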

Inconclusive results are not listed. Some compounds were tested as several samples or in several runs, with calls that do not always agree. The source made the active and inactive calls. How the source made its calls, unless noted: active means hit-call score of the fitted dose curve at least 0.9, where 1 is the maximum; inactive means score below 0.9.

Turning to `C=CCOC(=O)c1ccccc1C(=O)OCC=C`, the result in [1] was inactive.
Regarding `CC(C)(C)c1cc(O)c(C(C)(C)C)cc1O`, the molecule was called inactive in [1] and in experiment [2].
Turning to `CCOc1ccc2c(c1)C(C)=CC(C)(C)N2`, the outcome in experiment [3] was inactive.
Consider `Cc1ccc(C)c(O)c1C`, for which, in [1], the outcome was inactive.
Consider `c1cc(-c2ccncc2)ccn1`, for which the molecule was classed as inactive in [1] and in [2].
For the molecule `CNCc1cc(F)ccc1Oc1ccc(Cl)c(Cl)c1`, the molecule was classed as inactive in [1] and in [2].
Take `Cc1cc(=O)[nH]c(=S)[nH]1`: the result in experiment [4], in experiment [5] and in [6] was inactive.
Consider `Cc1ccc2ncccc2c1`, for which the molecule was called inactive in [1].
Regarding `NCC1(Cc2noc(=O)[nH]2)CCCCC1`, the outcome in [2] was inactive.
`O=c1[nH]cc(F)c(=O)[nH]1`: the AC50 is 2.48 µM (active) in experiment [7], 3.24 µM (active) in experiment [4], 0.756 µM (active) in [5] and 0.696 µM (active) in experiment [6]. Further, the call in [8], in [9], in [10], in [11], in experiment [3] and in [12] was inactive. The molecule was classed as inactive in [13] and in experiment [14].
As for `O=C(O)CCCCC(=O)O`, the molecule was called inactive in experiment [2] and in experiment [3].
In the case of `Clc1cc(Cl)c(Cl)cc1Cl`, the molecule was called inactive in [1].
In the case of `Cc1ccc(C(C)C)c(O)c1`, the outcome in experiment [1] was inactive.
As for `Nc1ccc2c(c1)C(=O)c1ccccc1C2=O`, in [2], the molecule was called inactive.
Consider `CCCc1cc(=O)[nH]c(=S)[nH]1`, for which the AC50 is 23.8 µM (active) in experiment [7], 24.6 µM (active) in experiment [4] and 23.9 µM (active) in experiment [6]. Further, the molecule was called inactive in experiment [7], in [1], in [4], in experiment [2], in experiment [5] and in experiment [6]. Besides, the call in [8], in experiment [9], in [10], in [11], in experiment [3] and in experiment [12] was inactive. In addition, the call in experiment [13] and in experiment [14] was inactive.
With `CC(=O)Oc1ccccc1C(=O)O`, the result in experiment [7], in experiment [15], in experiment [4], in [5], in experiment [6] and in experiment [17] was inactive. Further, the result in experiment [18], in experiment [8], in experiment [19], in experiment [20], in [9] and in [10] was inactive. For the same molecule, the outcome in [11], in experiment [3] and in [12] was inactive. Besides, the AC50 was 15 µM (active) in [5] and 0.725 µM (active) in [16].
With `FC(F)(F)C(F)(F)C(F)(F)C(F)(F)C(F)(F)C(F)(F)CCI`, the result in experiment [1], in experiment [4], in experiment [5] and in [6] was inactive.
`COC(=O)c1ccc(O)cc1`: the concentration at half-maximal activity (AC50) in experiment [3] is 50 µM (active).
